Laboratory results reported in PubChem BioAssay (NCATS).
Inconclusive results are not listed. A call without a number means that no potency is given here. Activity calls are given as the source filed them. The call rests on the fitted dose curve; in most records, active means well fitted inhibition curve with a large enough effect; inconclusive means small, poorly fitted or top-dose-only effect; inactive means flat fitted curve, though single readings scatter.

What follows are compounds tested on ICS (assay: qHTS profiling for inhibitors of Plasmodium falciparum proliferation (AID 504749; further: nearly all actives have a fitted effect of over 60% in size)). Conditions: P. falciparum in erythrocytes, SYBR Green DNA, 72 h; series mostly up to 28.7 µM.
Summary of the method: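 P. falciparum-infected erythrocytes (0.3% parasitemia, 2.5% hematocrit) incubated with compound 72 h at 37 C, 5% CO2. Parasite DNA detected by SYBR Green after lysis, overnight at room temperature; normalised to 0.29 uM artemisinin and DMSO.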
Potency means the concentration at half of the fitted maximal effect.

| SMILES | Potency |
| --- | --- |
| Cc1cccc(C)c1OCC(C)N (stereo not given) | inactive |
| COc1ccc(Cc2nccc3cc(OC)c(OC)cc23)cc1OC | inactive |
| CC(=O)c1ccc(S(=O)(=O)NC(=O)NC2CCCCC2)cc1 | inactive |
| CC1=C(/C=C/C(C)=C/C=C/C(C)=C/C(=O)Nc2ccc(O)cc2)C(C)(C)CCC1 | 11.2 µM (active) |
| CC(=O)N[C@@H](CS)C(=O)O | inactive |
| Cc1cnc(C(=O)O)c[n+]1[O-] | inactive |
| O=C1NC(=O)C(c2ccccc2)(c2ccccc2)N1 | inactive |
| CN(C)CCC(c1ccccc1)c1ccccn1 (stereo not given) | inactive |
| CC/C(=C(\c1ccccc1)c1ccc(OCCN(C)C)cc1)c1ccccc1 | 12.6 µM (active) |
| O=C1NCC2(CCN(CCc3ccccc3)CC2)O1 | inactive |
| CC(=O)O[C@]1(C(C)=O)CC[C@H]2[C@@H]3C=C(Cl)C4=CC(=O)[C@@H]5C[C@@H]5[C@]4(C)[C@H]3CC[C@@]21C | 12.6 µM (active) |
| NC(N)=Nc1nc(CSCC/C(N)=N/S(N)(=O)=O)cs1 | inactive |
| CCCCCN(C)CCC(O)(P(=O)(O)O)P(=O)(O)O | inactive |
| NCCS | inactive |
| COc1ccccc1N1CCN(CCCNc2cc(=O)n(C)c(=O)n2C)CC1 | inactive |
| O=C(NCCN1CCOCC1)c1ccc(Cl)cc1 | inactive |
| C[C@@H](O)[C@H]1C(=O)N2C(C(=O)O)=C(S[C@@H]3CN[C@H](C(=O)N(C)C)C3)[C@H](C)[C@H]12 | inactive |
| CC(=O)CCCCn1c(=O)c2c(ncn2C)n(C)c1=O | inactive |
| O=C(O)c1cc(-c2ccccc2)nc2ccccc12 | inactive |
| O=C(O)Cc1cccc2ccccc12 | inactive |
